About 730 (0.66%) of roughly 110,000 compounds were called active. No stated cut-off is given here; in the data, active means inhibition above about 50%; inconclusive means no clear call, values can overlap the other calls; inactive means below that. For the sample, actives were picked, then their nearest neighbours and some compounds at random.
biological target: Tyrosine-protein phosphatase non-receptor type 7 (Homo sapiens) (UniProt P35236); test: inhibitors of human HePTP phosphatase, primary screen, biochemical, absorbance, leukemia target (AID 521); conditions: recombinant HePTP phosphatase activity, OD absorbance; at 20 µM; hits give high values;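 further: plate controls were vehicle for no effect and reference inhibitor for full effect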
Sequence (P35236 whole entry, looked up): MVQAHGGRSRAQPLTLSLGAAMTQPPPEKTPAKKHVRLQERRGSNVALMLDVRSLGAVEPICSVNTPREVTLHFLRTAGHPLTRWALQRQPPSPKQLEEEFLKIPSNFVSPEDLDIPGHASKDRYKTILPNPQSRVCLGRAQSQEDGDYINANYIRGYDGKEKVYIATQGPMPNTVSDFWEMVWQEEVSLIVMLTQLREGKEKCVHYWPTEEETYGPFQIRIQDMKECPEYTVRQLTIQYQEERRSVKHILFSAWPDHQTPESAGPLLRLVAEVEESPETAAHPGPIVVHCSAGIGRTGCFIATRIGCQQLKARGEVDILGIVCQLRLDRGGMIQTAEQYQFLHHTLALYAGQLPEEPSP

SMILES	inhibition
Clc1ccccc1OCCCN1CCOCC1	-7.9% (inactive)
CC1(C)c2ccccc2N(CCO)C12C=Cc1cc([N+](=O)[O-])ccc1O2 (configuration not stated)	0.7% (inactive)
COc1ccc(C(=O)Nc2nc3ccc(C)cc3s2)cc1Br	4.5% (inactive)
c1ccc2c(OCCCN3CCOCC3)cccc2c1	-6.5% (inactive)
COc1ccc(/C=C2\C(=O)NC(=S)N(c3ccc(Br)cc3)C2=O)cc1	8.6% (inactive)
ONC(=Nc1ccc2c(c1)OCO2)C(=Nc1ccc2c(c1)OCO2)NO	-7.5% (inactive)
O=C1C2C3CC4C2C(=O)C2(c5ccccc5)C1C3C42 (configuration not stated)	-6.6% (inactive)
O=C1CC(N2CCN(c3ccccc3F)CC2)C(=O)N1c1cccc(Cl)c1 (configuration not stated)	5.6% (inactive)
O=C(Nc1nccs1)C(c1ccccc1)c1ccccc1	-5.8% (inactive)
COc1ccc(CCNC(=O)COc2cc(C)c(Cl)c(C)c2)cc1OC	103% (active)
CC1CCOP(=O)(C(Nc2ccc([N+](=O)[O-])cc2)c2ccc(Br)cc2)O1 (configuration not stated)	-6% (inactive)
CCOc1cc(/C=N/NC(=O)CC2C(=O)NN=C2C)ccc1O (configuration not stated)	-5.5% (inactive)
CCOC(=O)c1c(N)sc(C)c1CC	-13.6% (inactive)
Cc1cccc(N2CCN(C(=O)C(Cl)(Cl)Cl)CC2)c1C	5.3% (inactive)
O=C(O)CCCCCCCCCCN1C(=O)/C(=C/c2ccc(Br)cc2)SC1=S	70.7% (active)
O=C1c2ccc3c4c(ccc(c24)C(=O)N1CCOc1ccccc1)CC3	3.5% (inactive)
CCCC(NC(=O)c1ccccc1)C(=O)OCC(=O)Nc1sc2c(c1C(=O)OCC)CCCC2 (configuration not stated)	1.3% (inactive)
NC(=S)N/N=C(/Cc1ccccc1)c1ccc(-c2ccccc2)cc1	6.5% (inactive)
Cc1cccc(NC(=O)COc2cc(C)c(Cl)c(C)c2)c1C	2% (inactive)
N#Cc1c2c(c(N3CCN(CCO)CC3)n3c1nc1ccccc13)CCCC2	4.3% (inactive)
O=C1NN(c2ccccc2)C(=O)/C1=C/c1cccc(F)c1	7.6% (inactive)
Cc1ccc(N(CC(O)CN2CCCC2)S(=O)(=O)c2ccccc2)cc1 (configuration not stated)	-3.8% (inactive)
CCOc1ccc(-c2cc(C(=O)Nc3cccc([N+](=O)[O-])c3)c3ccccc3n2)cc1	11.5% (inactive)
Cc1ccc(N2NC(=O)/C(=C/c3ccc4c(c3)OCO4)C2=O)cc1Cl	66.6% (active)
COC(=O)c1ccccc1NC(=O)COc1cccc2ccccc12	3.5% (inactive)
CCc1ccc2oc(-c3ccc(C)c(NC(=O)c4cc(OC)cc(OC)c4)c3)nc2c1	-3.6% (inactive)

SMILES	inhibition
Cc1cccc(C(=O)Nc2cccc(NC(=O)COc3ccccc3Cl)c2)c1	105% (active)
O=C1NC(=O)N(c2cccc(Br)c2)C(=O)/C1=C/c1cccc([N+](=O)[O-])c1	9.5% (inactive)
O=[N+]([O-])c1ccc(N2CCN(CCO)CC2)cc1NC(c1ccccc1)c1ccccc1	-10.6% (inactive)
O=C(Nc1cccc([N+](=O)[O-])c1)c1ccc2c(c1)C(=O)N(N1C(=O)c3ccccc3C1=O)C2=O	-5.9% (inactive)
Cc1ccc(C)c(-c2cc(C(=O)NN)c3ccccc3n2)c1	5% (inactive)
CCOC(=O)c1cnn(-c2ccccc2)c1NC(=O)c1ccc([N+](=O)[O-])cc1	1.7% (inactive)
Cc1cccc(NC(=O)c2ccc(NC(=O)COc3ccc(Cl)cc3Cl)cc2)c1	6.4% (inactive)
CSc1nc(=O)n(C)c(C)c1C(C)=O	-0.4% (inactive)
Cc1ccc(-c2csc(NC(=O)c3ccc(Cl)cc3)n2)cc1	7% (inactive)
CC(C)(O)C#Cc1ccc(C2C3=C(CC(C)(C)CC3=O)OC3=C2C(=O)CC(C)(C)C3)cc1	1.5% (inactive)
COc1ccc(/C=C2/SC(=S)NC2=O)cc1I	7.7% (inactive)
Cc1ccc(OCC(=O)NCc2ccc(F)cc2)c(Br)c1	0% (inactive)
Cc1ccccc1NC(=O)c1c(NC(=O)C(C)(C)C)sc2c1CCC(C)C2 (configuration not stated)	3.9% (inactive)
O=C(NCC1CCCO1)c1cc(-c2ccccc2)nc2ccccc12 (configuration not stated)	-0.5% (inactive)
O=C(c1ccc2c(c1)OCO2)N1CCOCC1	104% (active)
O=C(Nc1cccnc1)c1cnn2c1NC(c1ccco1)CC2C(F)(F)F (configuration not stated)	0.1% (inactive)
COc1cc(/C=c2\sc3nc4c(C)cc(C)cc4n3c2=O)cc(Br)c1O	5.3% (inactive)
CCN(C(=S)NC(=O)c1cccnc1)c1ccccc1	3.3% (inactive)
COc1ccc(-c2nnc(SCC(=O)NN)n2-c2ccccc2)cc1	-0.1% (inactive)
CC(=O)n1nc(C)c2c1C[C@@H]1[C@H]2C1(C)C	2.1% (inactive)
CCOc1cc(/C=N/NC(=O)c2cc(C)[nH]n2)ccc1Oc1ccc([N+](=O)[O-])cc1[N+](=O)[O-]	6.3% (inactive)
N#Cc1c(N)nc2cc(N)ccc2c1-c1ccc(O)cc1	104% (active)
Cc1ccc(-c2cc(C(=O)Nc3ccccc3)c3ccccc3n2)cc1	9.3% (inactive)
COc1ccc(-c2nc3ccccc3c(C(=O)Nc3ccc(C(C)=O)cc3)c2C)cc1	-9.2% (inactive)
CN1CN=C2SC3(COC(c4cccc(Br)c4)OC3)C(=O)N2C1 (configuration not stated)	-17.5% (inactive)
Cc1ccc(C(=O)Nc2ccccc2C(=O)NC2CCCCCC2)cc1	2.4% (inactive)
